# Experimental data as given in ChEMBL document CHEMBL3433997, “St. Jude Leishmania screening dataset” (2016).
# What was measured:
# Type in all cases: functional
# [1] = target: Solute carrier family 2, facilitated glucose transporter member 1 (Homo sapiens) (UniProt P11166); assay: ST_JUDE_LEISH: Cytotoxicity at 2uM final concentration against transgenic Leishmania Mexicana promastigotes LmGLUT1 that are glucose transport deficient and complemented with the human glucose transporter GLUT1. Activity is measured by DNA content using SYBR green in vitro
# Solute carrier family 2, facilitated glucose transporter member 1 (Homo sapiens), sequence (P11166 whole entry): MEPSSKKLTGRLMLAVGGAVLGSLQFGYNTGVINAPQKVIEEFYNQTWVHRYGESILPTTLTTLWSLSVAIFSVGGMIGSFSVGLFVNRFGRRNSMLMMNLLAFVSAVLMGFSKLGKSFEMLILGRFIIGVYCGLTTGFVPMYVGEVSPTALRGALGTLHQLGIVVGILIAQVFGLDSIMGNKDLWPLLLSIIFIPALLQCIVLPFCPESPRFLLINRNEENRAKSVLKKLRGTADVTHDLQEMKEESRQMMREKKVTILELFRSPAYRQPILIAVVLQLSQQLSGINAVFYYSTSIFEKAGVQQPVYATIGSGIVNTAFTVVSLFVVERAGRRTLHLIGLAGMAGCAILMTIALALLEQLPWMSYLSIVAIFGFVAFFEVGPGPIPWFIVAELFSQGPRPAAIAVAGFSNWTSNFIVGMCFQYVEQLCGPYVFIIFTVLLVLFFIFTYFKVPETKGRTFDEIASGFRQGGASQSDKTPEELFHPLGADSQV
# [2] = target: Hexose transporter 1 (Plasmodium falciparum) (UniProt O97467); assay: ST_JUDE_LEISH: Cytotoxicity at 2uM final concentration against transgenic Leishmania Mexicana promastigotes LmPfHT that are glucose transport deficient and complemented with the Plasmodium falciparum hexose transporter. Activity is measured by DNA content using SYBR green in vitro
# [3] = target: Glucose transporter (Leishmania mexicana) (UniProt O61059); assay: ST_JUDE_LEISH: Cytotoxicity at 2uM final concentration against transgenic Leishmania Mexicana promastigotes LmGT2 that are glucose transport deficient and complemented with the L. Mexicana glucose transporter 2. Activity is measured by DNA content using SYBR green in vitro
Structure (SMILES),inhibition [1] [%],inhibition [2] [%],inhibition [3] [%]
Cc1nc(C)c(-c2ccc(Oc3ccc([S+](C)[O-])cc3)cc2)c(O)c1Br (stereo not given),3.66,3.7,3.99
Clc1ncccc1-c1nc(NCCC(c2ccccc2)c2ccccc2)no1,4.29,2.24,2.64
COc1ccc2nccc([C@@H](O)CN3CCC(NS(=O)(=O)c4cc(Br)c(Br)s4)CC3)c2c1,3.72,2.36,1.8
N#Cc1ccc(N2CCN(Cc3cccc(-c4cccc(-c5nc6cc(C(F)(F)F)ccc6[nH]5)c4)c3)CC2)nc1,0.03,0.73,-2.37
CS(=O)(=O)Nc1ccc2c(C3CCN(CCC4CCN(C(=O)/C=C/c5ccc(Cl)c(Cl)c5)CC4)CC3)c[nH]c2c1,4.12,3.65,4.12
CCCCCCNc1cc(C)nc(NC(=N)Nc2cccc(C(F)(F)F)c2)n1,1.36,3.48,4.89
COc1ccc(C=NN=c2cc(C)[nH]c3ccccc23)cc1OC,7.8,9.53,2.8
O=[N+]([O-])c1ccccc1C=NN=c1c2c([nH]c3ccccc13)CCCC2,20.8,17.5,12
O=C(Cc1ccc(NC(=O)c2ccc(O)c(-c3cccc([N+](=O)[O-])c3)c2)cc1)NCCN1CCCCC1,-0.19,-1.26,-0.03
O=S(=O)(c1cc(Cl)ccc1Cl)N1CCCCC(c2ccc(C(F)(F)F)cc2)=N1,0.47,2.66,5.01
Cc1cccc(CN2CCC(Oc3ccc(NC(=O)c4cccs4)cc3Cl)CC2)n1,5.76,3.92,2.69
Cc1ccc(CN2CCN(Cc3cccc(NC(=O)c4cccs4)c3)CC2)cc1C,2.28,2.39,1.91
OC(CN1c2ccccc2Sc2ccccc21)CN(C1CCCCC1)C1CCCCC1 (stereo not given),6.08,6.38,3.8
COc1cccc(NC(=O)NCCNc2ccnc(Nc3ccc(F)cc3)n2)c1,4.09,5.04,0.9
CC(O)C1CCCCN1C(=O)c1cccc(-c2cccc(-c3nc4cc(F)ccc4[nH]3)c2)c1 (stereo not given),3.45,3.21,1.62
COc1ccc(-c2ccc(NC(=O)c3cccc(Cl)c3)cc2)cc1CN(C)CCN(C)C,15.6,14.4,4.62
COc1ccc2ncc(F)c(CCN3CC4CCCC4(CNCc4ccc5c(n4)NC(=O)CS5)C3)c2n1 (stereo not given),1.18,1.32,0.3
Fc1ccc2[nH]c(-c3cccc(-c4ccc(CN5CCCCC5)cc4)c3)nc2c1,4.18,3.6,2.43
OC(CNCc1ccccc1OCc1ccccc1)c1cccc(C(F)(F)F)c1 (stereo not given),15.1,11.6,10.8
Cc1cc(NC(=O)CCN2CCN(c3cccc(Cl)c3Cl)CC2)ccc1N1CCN(C(C)C)CC1,-0.22,-0.39,-2.11
CN(C)Cc1ccc(-c2cccc(Nc3nccc(NCC(O)c4ccccc4)n3)c2)cc1 (stereo not given),0.75,1.38,0.25
CN(C)CCNC(=O)[C@H](Cc1ccccc1)NC(=O)c1ccc(O)c(-c2ccc(Cl)c(Cl)c2)c1,-0.64,1.18,-2.32
CCc1cccc2sc(N3CCN(C(=O)c4ccc([N+](=O)[O-])o4)CC3)nc12,71.2,69.1,36.8
CN(C)CCCOc1c(C(C)(C)C)cc(-c2cc(C(C)(C)C)c(OCCCN(C)C)c(C(C)(C)C)c2)cc1C(C)(C)C,7.07,4.77,3.12

Structure (SMILES),inhibition [1] [%],inhibition [2] [%],inhibition [3] [%]
COc1cc(Cc2cnc(N)nc2N)cc(OCCCCC#N)c1OC,2.09,1.74,5.77
Cc1cccc(NC(=O)NC2CCN(CCCCCNC(=O)/C=C/c3ccc(Cl)c(Cl)c3)CC2)c1,4.31,3.83,3.5
COc1cc(NC(=O)N2CCOC(CCN3CCC(c4ccccc4)CC3)(c3ccc(Cl)c(Cl)c3)C2)cc(OC)c1 (stereo not given),0.76,1.73,-1.37
FC(F)(F)c1ccc(-c2ccc(CNC3CCN(CCN4CCOCC4)CC3)cc2)cc1,1.09,0.81,3.26
CC(=O)Nc1ccc(C(=O)Nc2cccc(-c3ccc(-c4nc5cc(F)ccc5[nH]4)s3)c2)cn1,0.96,1.55,2.75
CC[C@H]1CN(Cc2ccco2)CC[C@H]1CCCc1ccnc2ccc(O)cc12,4.7,4.86,4.42
Cc1ccc(NC(=O)Cc2noc(CC3CCCN3C(=O)N[C@@H](C)c3ccccc3)n2)cc1 (stereo not given in full),3.91,2.95,1.32
COc1ccc(-c2ccc(CNCc3ccc(F)cc3)cc2)cc1S(=O)(=O)NCCN1CCCC1,0.67,1.06,3.23
Cc1[nH]c(C)c(Cc2ccc(Oc3ccc(OC(F)(F)F)cc3)cc2)c(=O)c1Br,-0.67,-0.95,-3.03
Nc1nc(N)c2c(ccc3ccccc32)n1,14.7,28.9,19
CC(CCON1C(N)=NC(N)=NC1(C)C)c1ccc(Cl)cc1 (stereo not given),21.4,29.5,21
Cc1cccc2nc(-c3ccc(-c4ccc(NC(=O)NCc5cccc(F)c5)cc4)s3)[nH]c12,7.99,9.74,5.43
O=C(Nc1ccc(Cn2ncc(N3CCNCC3)c(Cl)c2=O)cc1)Nc1ccc(-c2ccccc2)cc1,4.36,2.78,-0.78
CCCc1cc(OC)c(CC2c3cc(O)c(Cl)cc3C(c3ccccc3)CN2C)cc1OC (stereo not given),7.84,1.11,3.98
CCn1cc(-c2nc(-c3cc(OC)cc(OC)c3)no2)c(=O)c2ccccc21,12.3,6.39,2.79
CCN(CC)CCCNc1c2ccccc2nc2ccccc12,23.4,22.3,16.5
CC(C)C[C@H](NC(=O)c1cc(-c2ccc(F)cc2)no1)C(=O)O.CC(C)C[C@H](NC(=O)c1conc1-c1ccc(F)cc1)C(=O)O,1.19,2.32,2.96
COc1cc2nc(N3CCC(CNC(=O)/C=C/c4cccc(C)c4)CC3)nc(N)c2cc1OC,7.71,0.18,-0.03
CC(=NNC(=N)N)c1ccc2ccc3ccccc3c2c1,0.27,1.38,0.74
CCCCCCCCN1CCN(CCCCCCNc2c3ccccc3nc3ccccc23)CC1,55.5,28.6,61.1
O=C(Nc1cccc(-c2ccc(-c3nc4cc(F)ccc4[nH]3)s2)c1)c1ccncc1,6.59,5.83,3.32
Cc1cccc2nc(-c3cccc(-c4cccc(NC(=O)c5cnn6cccnc56)c4)c3)[nH]c12,5.09,4.22,1.19
N=C(N)c1ccc(NC(=O)c2cc(Sc3ccc(O)c(C(=O)Nc4ccc(C(=N)N)cc4)c3)ccc2O)cc1,9.7,10.9,4.34
Cc1cccc2nc(-c3ccc(-c4cccc(CNC5CCN(C)CC5)c4)s3)[nH]c12,-2.43,2.74,-0.61

Structure (SMILES),inhibition [1] [%],inhibition [2] [%],inhibition [3] [%]
N#Cc1ccc(-c2cnc3ccc(NCCc4cccnc4)nn23)cc1,-0.81,-0.84,0.25
CC(C)(C)Cn1cc(-c2ccc(C(=O)NCCc3ccc(S(C)(=O)=O)cc3)cc2)c(N)n1.CC(C)(C)Cn1ncc(-c2ccc(C(=O)NCCc3ccc(S(C)(=O)=O)cc3)cc2)c1N,0.21,1.16,2.93
CCCCNCc1ccc(-c2nc(CN(CCCn3ccnc3)C(=O)C3COc4ccccc4O3)cs2)cc1 (stereo not given),0.43,4.78,-0.46
Nc1nc(N)c2c(n1)CCC(c1ccccc1)C2 (stereo not given),2.39,1.07,1.39
O=C(Nc1cccc(CN2CCN(Cc3ccc(O)cc3)CC2)c1)c1ccc(-c2ccccc2)cc1,4.37,2.25,-3.36
CCCCCCCC(=O)N[C@@H](Cc1ccccc1)C(=O)N[C@H](C(=O)O)C(C)C,2.54,1.23,2.59
COc1cc2c(cc1OCCN1CCC(N3CCCCC3)CC1)N(C(=O)/C=C/c1ccccc1OC(F)(F)F)CC2,2.32,5.04,3.58
COc1ccc(-c2cc(Nc3nc(-c4cccc(Cl)c4)nc4ccccc34)ccn2)cc1,1.11,0.61,-0.05
Cc1ccc(Oc2ncccc2C(=O)Nc2cccc3cccnc23)c(C)c1,-2.47,-0.84,-1.45
CC(C)C1=CC(=NOS(=O)(=O)c2ccccc2)C=C(C(C)C)C1=O,0.62,4.11,-0.38
COc1cc(O)c2c(=O)c(OC)c(-c3cccc(Cl)c3OC3O[C@H](CO)[C@@H](O)[C@H](O)[C@H]3O)oc2c1OC (stereo not given in full),5.21,4.48,4.54
CC(C)(C)OC(=O)N(Cc1cc(-n2nnnc2C(F)(F)F)ccc1O)[C@H]1CCCN(C(=O)OC(C)(C)C)[C@H]1c1ccccc1,-0.38,-2.92,-3.2
CC1(CCc2ccccc2)N=C(N)N(Cc2ccccc2)C(=O)C1c1ccc(Cl)c(Cl)c1 (stereo not given),3.32,2.08,0.94
O=C1CN(C(=O)CCC2CCCC2)C(c2ccc(F)cc2)c2cc(F)ccc2N1 (stereo not given),5.81,3.45,0.37
c1ccc(Oc2cccc(Nc3ccnc4ccccc34)c2)cc1,8.44,10.4,3.97
CC(=O)c1cccc(NC(=O)c2ccc(Cl)c(S(=O)(=O)N3CCc4ccccc43)c2)c1,12.1,11.9,12
CS(=O)(=O)N1CC2(CCN(CCC(NC(=O)NCc3ccc(Cl)c(Cl)c3)c3ccc(Cl)c(Cl)c3)CC2)c2ccccc21 (stereo not given),0.66,-2.55,-1.75
c1ccc(-c2csc(Nc3nc4cc5c(cc4s3)OCO5)n2)nc1,0.62,0.83,-1.72
Cc1ncc(CN2CCC(C(=O)Nc3ccc(-c4nc5ccccc5o4)cc3)CC2)s1,-2.13,-3.66,-0.97
CC(=O)Nc1ccc(C(=O)Nc2cccc(-c3cccc(-c4nc5ccccc5[nH]4)c3)c2)cn1,2.35,-0.22,1.34
O=C(NC1CCN(CCC[C@]2(c3ccc(Cl)c(Cl)c3)CCCN(C(=O)c3ccccc3)C2)CC1)c1ccc(F)cc1,3.29,2.13,2.74
CC(C)COc1ccc(Cl)cc1Cc1ccc(-c2nc3cc(CCN(C)C)ccc3[nH]2)o1,2.44,4.3,3.29
